Measurements reported in PubChem BioAssay (NCI).
The panel holds about 83,000 compounds, 20% with a hit somewhere; the sample as a whole holds those more often.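 Assay: single dose, 48 h. Readout: percent growth (0 = no net growth; negative = cell death). Active: <10.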 Calls of active or inactive are those of the source.

These molecules were tested on IGROV1 ovarian (assay: NCI-60 one-dose screen, 48 h (100 = growth as untreated, 0 = no growth, -100 = all killed)). Conditions: 10 µM unless noted.

| SMILES | growth |
| --- | --- |
| O=C1OCC2=C1C(c1ccccc1)c1cc3c(cc1N2CCO)OCO3 (centres undefined) | 39.5% (inactive) |
| COc1ccc(/C=C/c2nc(NCCCN(C)C)c3ccccc3n2)cc1 | 49.9% (inactive) |
| c1ccc(CCn2cccc2)nc1 | 121% (inactive) |
| Nc1cc(C(=O)O)cc(C(=O)O)c1 | 102% (inactive) |
| Fc1ccc(-c2nc(-c3ccc(-c4nc5ccc(F)cc5[nH]4)cc3)no2)cc1 | 74.3% (inactive) |
| N=C(N)c1ccc(NCCNc2ccc(C(=N)N)cc2)cc1 | 98.5% (inactive) |
| COc1ccc(CC2c3cc(OC)c(OC)cc3CC[N+]2(C)CCC(=O)OCCCCCOC(=O)CC[N+]2(C)CCc3cc(OC)c(OC)cc3C2Cc2ccc(OC)c(OC)c2)cc1OC (centres undefined) | 102% (inactive) |
| C=CCN(CC#N)CC=C | 120% (inactive) |
| O=C1Nc2ccccc2/C1=C\c1nc(C2CCN(S(=O)(=O)c3ccc(F)cc3)CC2)n2ccccc12 | 57% (inactive) |
| COc1ccc(Nc2nc(N)nc3c(=O)[nH]ccc23)cc1 | 87.5% (inactive) |

The molecules below were run on OVCAR-3 ovarian in the same assay as above. Conditions: 10 µM unless noted.

| SMILES | growth |
| --- | --- |
| N/N=C(\C(=N\N)c1ccccc1)c1ccccc1 | 112% (inactive) |
| C=C(C)[C@@H]1CC[C@]2(C(=O)NS(=O)(=O)c3ccccc3)CC[C@]3(C)[C@H](CC[C@@H]4[C@@]5(C)CC[C@H](OC(=O)NS(=O)(=O)c6ccccc6)C(C)(C)[C@@H]5CC[C@]43C)[C@@H]12 | -31.3% (active) |
| CN1C(=O)N(C)C2C1NN=c1s/c(=C\c3ccc(C(F)(F)F)cc3)c(=O)n12 (centres undefined) | 3.49% (active) |
| COc1ccc(N=C2CSc3nnc(-c4cc(F)c(Cl)cc4Cl)n3N2)cc1 | -74% (active) |
| O=C1C=CN2C(=O)CC=CC2[C@@H]1O (some centres undefined) | 120% (inactive) |
| CCCNCCC(C)=O | 116% (inactive) |
| O=C(Cc1ccc([N+](=O)[O-])cc1)Oc1ccccc1 | 119% (inactive) |
| CN(C)c1ccc(/C=C\c2cccc[n+]2C)cc1 | 9.08% (active) |
| COC(=O)c1ccc2c(c1)nc(-c1ccc(Cl)cc1)n2-c1cc(C(C)(C)C)[nH]n1 | 41.9% (inactive) |
| Cc1ccc(Nc2cc(Cl)c([N+](=O)[O-])cc2[N+](=O)[O-])cc1 | 0.375% (active) |
| CCOC(=O)c1cc(C(=O)OCC)c(C)nc1C | 114% (inactive) |
| O=C(Nc1cccc(C2=NCCN2)c1)c1ccc(N=Nc2ccc(C(=O)Nc3cccc(C4=NCCN4)c3)cc2)cc1 | 77.4% (inactive) |
| Cc1c(C(=O)CCl)c(=O)n(-c2ccccc2)n1C | 18.4% (inactive) |
| O=C1/C=C/[C@@H](O)[C@@H]2C[C@@H](O)C[C@H]2/C=C/CCC[C@H]([C@@H](O)CO)O1 | 86.7% (inactive) |
| Cn1c(=O)c2c(nc(N/N=C/c3ccccc3Cl)n2C)n(C)c1=O | 119% (inactive) |
| O=C1Nc2ccc(Cl)cc2/C1=C\c1c(-c2ccc(F)cc2)nc2ccccn12 | -70.4% (active) |

| SMILES | growth |
| --- | --- |
| COC(=O)c1ccc2c(c1)nc(-c1cc3ccccc3[nH]c1=O)n2-c1cc(C(C)(C)C)[nH]n1 | 94.5% (inactive) |
| CCOC(=O)Nc1ccc2nc(N3CCCCCC3)sc2c1 | -20.5% (active) |
| COC(=O)CSc1ccc(Cl)cc1 | 122% (inactive) |
| COc1ccc(C(=O)N2N=C(c3ccc(F)cc3)CC2c2cn(-c3ccccc3)nc2-c2ccccc2)cc1 (centres undefined) | 45.8% (inactive) |
| N=c1nc(N2CCCCC2)cc(N)n1O | 112% (inactive) |
| COc1ccc(C2NC(=O)c3cc4c(cc3N2)OCO4)cc1 (centres undefined) | -45.9% (active) |
| O=C1OCC2=C1C(c1ccccc1)c1cc3c(cc1N2CCO)OCO3 (centres undefined) | 3.99% (active) |
| COc1ccc(/C=C/c2nc(NCCCN(C)C)c3ccccc3n2)cc1 | 79.4% (inactive) |
| Nc1cc(C(=O)O)cc(C(=O)O)c1 | 123% (inactive) |
| Fc1ccc(-c2nc(-c3ccc(-c4nc5ccc(F)cc5[nH]4)cc3)no2)cc1 | 94.3% (inactive) |
| N=C(N)c1ccc(NCCNc2ccc(C(=N)N)cc2)cc1 | 110% (inactive) |
| COc1ccc(CC2c3cc(OC)c(OC)cc3CC[N+]2(C)CCC(=O)OCCCCCOC(=O)CC[N+]2(C)CCc3cc(OC)c(OC)cc3C2Cc2ccc(OC)c(OC)c2)cc1OC (centres undefined) | 95.9% (inactive) |
| C=CCN(CC#N)CC=C | 119% (inactive) |
| O=C1Nc2ccccc2/C1=C\c1nc(C2CCN(S(=O)(=O)c3ccc(F)cc3)CC2)n2ccccc12 | 58.6% (inactive) |
| COc1ccc(Nc2nc(N)nc3c(=O)[nH]ccc23)cc1 | 113% (inactive) |

The molecules below were run on HS 578T breast in the same assay as above. Conditions: 10 µM unless noted.

| SMILES | growth |
| --- | --- |
| N/N=C(\C(=N\N)c1ccccc1)c1ccccc1 | 108% (inactive) |
| C=C(C)[C@@H]1CC[C@]2(C(=O)NS(=O)(=O)c3ccccc3)CC[C@]3(C)[C@H](CC[C@@H]4[C@@]5(C)CC[C@H](OC(=O)NS(=O)(=O)c6ccccc6)C(C)(C)[C@@H]5CC[C@]43C)[C@@H]12 | 14.5% (inactive) |
| O=[N+]([O-])c1ccc(N/N=C/c2ccccc2O)nc1 | 79.7% (inactive) |
| CN1C(=O)N(C)C2C1NN=c1s/c(=C\c3ccc(C(F)(F)F)cc3)c(=O)n12 (centres undefined) | 18.5% (inactive) |
| CC(C)c1ccc(-c2cnc3nonc3n2)cc1 | 77.6% (inactive) |
| COc1ccc(N=C2CSc3nnc(-c4cc(F)c(Cl)cc4Cl)n3N2)cc1 | -43.8% (active) |
| O=C1C=CN2C(=O)CC=CC2[C@@H]1O (some centres undefined) | 121% (inactive) |
| CCCNCCC(C)=O | 89.9% (inactive) |
| O=C(Cc1ccc([N+](=O)[O-])cc1)Oc1ccccc1 | 109% (inactive) |
| CN(C)c1ccc(/C=C\c2cccc[n+]2C)cc1 | 61.5% (inactive) |
| COc1cccc(NC(=O)OC(C)C)c1 | 99% (inactive) |
| COC(=O)c1ccc2c(c1)nc(-c1ccc(Cl)cc1)n2-c1cc(C(C)(C)C)[nH]n1 | 53.3% (inactive) |
| Cc1ccc(Nc2cc(Cl)c([N+](=O)[O-])cc2[N+](=O)[O-])cc1 | 92.1% (inactive) |
| CCOC(=O)c1cc(C(=O)OCC)c(C)nc1C | 126% (inactive) |
| O=C(Nc1cccc(C2=NCCN2)c1)c1ccc(N=Nc2ccc(C(=O)Nc3cccc(C4=NCCN4)c3)cc2)cc1 | 65.2% (inactive) |
| Cc1c(C(=O)CCl)c(=O)n(-c2ccccc2)n1C | 57.5% (inactive) |
| O=C1/C=C/[C@@H](O)[C@@H]2C[C@@H](O)C[C@H]2/C=C/CCC[C@H]([C@@H](O)CO)O1 | 53.5% (inactive) |
| CC(=O)N1N=C(C2C(=O)N(C)C(=O)N(C)C2=O)CC1c1ccccc1C(=O)O (centres undefined) | 92.1% (inactive) |
| Cn1c(=O)c2c(nc(N/N=C/c3ccccc3Cl)n2C)n(C)c1=O | 137% (inactive) |

| SMILES | growth |
| --- | --- |
| O=C1Nc2ccc(Cl)cc2/C1=C\c1c(-c2ccc(F)cc2)nc2ccccn12 | 1% (active) |
| O=C(O/C(=C/c1ccccc1)C(F)(F)F)c1ccccc1 | 116% (inactive) |
| COC(=O)c1ccc2c(c1)nc(-c1cc3ccccc3[nH]c1=O)n2-c1cc(C(C)(C)C)[nH]n1 | 39.3% (inactive) |
| O=c1c2cc(Br)cc(Br)c2nc(-c2ccc(Cl)cc2)n1/N=C/c1cccc(F)c1 | 35.2% (inactive) |
| CCOC(=O)Nc1ccc2nc(N3CCCCCC3)sc2c1 | 43.7% (inactive) |
| COC(=O)CSc1ccc(Cl)cc1 | 108% (inactive) |
| COc1ccc(C(=O)N2N=C(c3ccc(F)cc3)CC2c2cn(-c3ccccc3)nc2-c2ccccc2)cc1 (centres undefined) | 83.7% (inactive) |
| N=c1nc(N2CCCCC2)cc(N)n1O | 109% (inactive) |
| COc1ccc(C2NC(=O)c3cc4c(cc3N2)OCO4)cc1 (centres undefined) | 16.4% (inactive) |
| O=C1OCC2=C1C(c1ccccc1)c1cc3c(cc1N2CCO)OCO3 (centres undefined) | 23.1% (inactive) |
| COc1ccc(/C=C/c2nc(NCCCN(C)C)c3ccccc3n2)cc1 | 90.5% (inactive) |
| c1ccc(CCn2cccc2)nc1 | 120% (inactive) |
| Nc1cc(C(=O)O)cc(C(=O)O)c1 | 113% (inactive) |
| Fc1ccc(-c2nc(-c3ccc(-c4nc5ccc(F)cc5[nH]4)cc3)no2)cc1 | 71.3% (inactive) |
| N=C(N)c1ccc(NCCNc2ccc(C(=N)N)cc2)cc1 | 109% (inactive) |
| COc1ccc(CC2c3cc(OC)c(OC)cc3CC[N+]2(C)CCC(=O)OCCCCCOC(=O)CC[N+]2(C)CCc3cc(OC)c(OC)cc3C2Cc2ccc(OC)c(OC)c2)cc1OC (centres undefined) | 93.4% (inactive) |
| C=CCN(CC#N)CC=C | 121% (inactive) |
| O=C1Nc2ccccc2/C1=C\c1nc(C2CCN(S(=O)(=O)c3ccc(F)cc3)CC2)n2ccccc12 | 19% (inactive) |
| COc1ccc(Nc2nc(N)nc3c(=O)[nH]ccc23)cc1 | 118% (inactive) |
